Hits are enriched below; roughly 3.5% of the tested compounds scored in any of these assays.
GPR151 activ: human GPR151 activation | Q8TDV0 | PathHunter beta-arrestin GPR151 cells, luminescence | activation, % at 11.2 µM | 650,000 tested, 1% active; in the data active means activation above about 4.9%;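 further: 0% = median of compound wells and 100% = cells with positive control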
TEAD-YAP block: TEAD-YAP interaction inhibition; HEK-TIYL cells, TEAD-Gal4/YAP UAS-luciferase luminescence; inhibition, % at 9.12 µM; 640,000 tested, 1.4% active; in the data active means inhibition above about 32%;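 further: 0% = median of test compound wells and 100% = reference inhibitor wells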
MITF inh: blocks human microphthalmia-associated transcription factor | O75030 | AlphaScreen MITF homodimerization, bead proximity signal | inhibition, % at 2.6 µM | 650,000 tested, 0.91% active | AID 1259374; in the data active means inhibition above about 50%;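 further: 0% = vehicle wells with protein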
Target sequence (O75030 whole entry, looked up): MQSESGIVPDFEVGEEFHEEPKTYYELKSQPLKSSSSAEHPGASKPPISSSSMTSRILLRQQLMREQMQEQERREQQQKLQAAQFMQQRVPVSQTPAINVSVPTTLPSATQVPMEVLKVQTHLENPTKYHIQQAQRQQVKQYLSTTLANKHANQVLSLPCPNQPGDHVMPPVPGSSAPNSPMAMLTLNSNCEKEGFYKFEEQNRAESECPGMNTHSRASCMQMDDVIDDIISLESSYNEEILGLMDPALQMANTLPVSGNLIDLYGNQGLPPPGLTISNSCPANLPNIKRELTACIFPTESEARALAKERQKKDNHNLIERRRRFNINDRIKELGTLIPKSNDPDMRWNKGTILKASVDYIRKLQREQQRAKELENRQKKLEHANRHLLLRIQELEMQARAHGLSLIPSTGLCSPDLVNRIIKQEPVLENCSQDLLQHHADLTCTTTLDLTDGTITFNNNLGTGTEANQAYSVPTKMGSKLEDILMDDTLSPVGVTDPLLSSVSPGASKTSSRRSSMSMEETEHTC
FBW7 act: activators of human E3 ligase FBW7; 650,000 tested, 0.13% active; normalized activity (activation), % at 26.1 µM; AlphaScreen FBW7–phospho-cyclin E peptide binding, activator screen; Q969H0; in the data active means normalized activity above about 1.9%;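 further: purified mutant Fbw7 with reduced substrate affinity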
The depositor's hits bear a star; i = inactive; nt = not tested or not shown.

SMILES	GPR151 activ	TEAD-YAP block	MITF inh	FBW7 act
CC1CC(C)CN(c2nc(N)ncc2[N+](=O)[O-])C1 (stereo not given)	1.5	49.4*	-0.5	-0.1
CCOC(=O)c1c(C)sc2c3c([nH]c12)CCCC3	1.0	61.6*	4.1	0.1
Cc1ccnc(NC(c2cccnc2)c2ccc3cccnc3c2O)c1 (stereo not given)	0.2	20.1	65.5*	-0.3
Cc1nc(C)n(-c2ccc(Nc3nccc(-c4cc(F)cc(N5CCCC5)c4)n3)cc2)n1	-0.1	1.0	-2.6	0.0
C/C(=N\N1CCOCC1)c1c(C(F)(F)F)[nH]n(-c2nc3ccccc3s2)c1=O	-1.2	-1.5	12.9	0.7
Cc1ccc2c(C)nc(Nc3nc(C)c(C)c(=O)[nH]3)nc2c1	-0.6	44.5*	28.1	0.1
CCOc1cc([N+](=O)[O-])cc(/C=N/NC(=O)COc2cccc(C)c2C)c1O	0.2	-3.4	66.0*	-0.1
O=C(CNc1ccncc1)c1c[nH]c2ccccc12	1.5	82.9*	-12.4	-0.2
COc1ccccc1-c1csc(NC(=O)c2cc(OC)c(OC)c(OC)c2)n1	-0.3	12.0	i	-0.1
COc1cc(/C=N/NC(=O)c2nnn(-c3nonc3N)c2CN(C)C)ccc1OC(C)=O	-0.1	-0.8	-9.4	0.0
c1ccc2c(OCCCN3CCNCC3)cccc2c1	0.0	4.6	37.7	-0.4
Cc1ccc(O)c(/C=N/NC(=O)c2ccccc2)c1	-1.6	58.9*	26.2	-1.9
COC(=O)c1ccc(/C=N/N=C2\NC(=O)C(CC(=O)Nc3ccccc3)S2)cc1 (stereo not given)	0.0	10.3	11.6	0.0
COc1ccc(OC)c(C2Nc3ccc(C(=O)O)cc3NC3=C2C(=O)CC(C)(C)C3)c1 (stereo not given)	0.7	3.6	-4.0	-0.1
CC(=O)Nc1ccc(Nc2nc3ccccc3n3nnnc23)cc1	0.0	37.7*	4.6	-0.1
COC(=O)CSC1=C(C#N)C(c2cccc(Cl)c2)CC(=O)N1 (stereo not given)	-0.4	57.3*	-3.3	0.0
O=C(COc1ccc(C(=O)c2ccccc2)cc1)Nc1nc2ccccc2[nH]1	3.2	7.2	-10.6	-0.1
CCc1ccc(-c2nc(CSCC(=O)N3CCN(CC)CC3)c(C)o2)cc1	0.1	36.5*	-7.2	-0.2
CCCOc1ccc(/C(O)=C2\C(=O)C(=O)N(CCN(C)C)C2c2ccc(OC)c(OC)c2)c(C)c1 (stereo not given)	0.6	-6.8	-5.7	-0.4
CC(C)(C)c1ccc(OCC(=O)NNC(=O)c2ccncc2)cc1	-2.0	-9.6	0.2	0.1
Cc1ccnc(NC(=O)c2cc3ccccc3o2)c1	-8.3	55.8*	3.5	0.5
Cc1ncn(-c2ccc(Nc3ncc4cccc(-n5ccnc5)c4n3)cc2)n1	0.1	37.6*	5.2	5.7*
COC(=O)CSc1nnc(-c2cccnc2)n1C	0.2	2.3	9.8	1.9*
CC(=O)c1ccc(NC(=O)c2scc3c2CCCC3)cc1	-0.2	72.4*	3.5	0.2
CC[C@@H](Cn1nc(-c2ccc(F)c(F)c2)ccc1=O)NC(=O)Cc1nonc1C	-0.5	5.2	3.1	-0.1
SMILES	GPR151 activ	TEAD-YAP block	MITF inh	FBW7 act
COc1cccc(C(=O)CS(=O)(=O)c2ccc(C)cc2)c1	-2.6	6.6	26.9	1.4
COc1ccccc1C(=O)N1CCN(Cc2ccccc2[N+](=O)[O-])CC1	-0.9	1.8	-0.4	0.1
O=C1CCCN1CCn1cnc2c(Nc3ccc(Oc4ccccc4)cc3)nc(N3CCc4ccccc4C3)nc21	1.9	10.7	-5.6	-0.1
O=C(O)c1c[nH]c2c(Cl)c(Cl)ccc2c1=O	0.9	-5.2	32.1	-0.8
CCOC(=O)N1CCN(c2c(NCCCN(CC)c3cccc(C)c3)c(=O)c2=O)CC1	0.6	5.7	68.4*	-0.1
COc1cc(/C=C2\Oc3c(ccc(O)c3CN3CCCCC3)C2=O)cc(OC)c1OC	2.2	32.1*	13.1	-0.1
COc1ccc(N(/C=C2\Sc3ccccc3C2=O)C(C)=O)cc1	-7.9	51.4*	19.3	0.5
CCOc1cc(C(NC(C)=O)c2cc([N+](=O)[O-])c3cccnc3c2O)ccc1O (stereo not given)	0.0	6.4	85.1*	-0.4
O=C(Nc1ccc(Cl)cc1Cl)c1cc(F)ccc1[N+](=O)[O-]	-1.8	76.1*	4.1	0.3
O=C(Cn1cnc2c(-c3ccc(F)cc3)csc2c1=O)NCc1ccccc1	-0.1	48.6*	0.0	-0.2
CCc1c(C)sc2nc(C(C)C)n3c(=O)[nH]nc3c12	0.1	3.9	4.8	0.1
O=C(Nc1cccc(-c2cc3ccccc3[nH]2)c1)C1CCCN(C(=O)c2ccoc2)C1 (stereo not given)	0.7	-2.4	-1.1	-0.2
CN(C)Cc1ccc2c(sc3nc4n(c(=O)c32)CCCCC4)c1O	-1.4	53.3*	8.3	-0.1
CCN1/C(=C/c2c3ccccc3cc[n+]2CC)C=Cc2ccccc21	1.4	89.5*	21.8	-0.3
Cc1ccc(N2C(=O)c3cccc4c(N)ccc(c34)C2=O)c2cccnc12	0.9	62.5*	7.3	0.2
CC(C)c1ccc2oc(-c3ccc(Cl)c(NC(=O)Cc4ccccc4)c3)nc2c1	0.2	60.9*	-4.3	0.0
O=Cc1c(O)n(-c2ccc(Cl)cc2)c(=O)[nH]c1=O	-0.4	11.8	14.1	2.5*
COc1ccc(-c2ccc(C(=O)N3CC(=O)N(c4ccccc4C)C(C)C3)o2)cc1 (stereo not given)	1.4	4.4	-5.2	-0.2
O=C(NC1CC1)c1cc(N2CCC(N3CCOCC3)CC2)nc2ccccc12	0.3	3.5	-0.9	0.3
CCOC(=O)c1ccc(OCCCN2CCCCCC2)cc1	0.5	5.5	16.9	-0.5
COc1ccccc1N(CN1CCCC1=O)C(=O)c1ccccc1Br	1.1	2.6	-6.0	-0.3
O=C(Nc1ccc(Oc2ccccc2)cc1)C1CC(=O)n2ncnc2N1 (stereo not given)	0.7	-5.1	2.3	-0.1
CN(c1cccc(NS(=O)(=O)c2ccc(Br)cc2)c1)S(C)(=O)=O	1.2	-3.9	-4.2	-0.2
OCCCNc1nc(-c2cccs2)nc2ccccc12	2.0	5.6	-11.9	0.3
CCOC(=O)c1ccc(N=c2oc3c(OCC)cccc3cc2C(N)=O)cc1	-0.7	-0.4	-3.9	-0.3
CNC(=O)/C(C#N)=C/c1c(Oc2ccc(Br)cc2)nc2ccccn2c1=O	-8.2	0.8	12.3	-0.1
CCc1ccc2oc(-c3cccc(NC(C)=O)c3)nc2c1	-5.7	-12.0	0.1	0.5
Cc1ccc(NC(=O)Cn2c(-n3nc(C)cc3C)nc(C)cc2=O)cc1	-1.2	42.6*	3.8	0.8
CCOc1ccc(NCc2ccc(O)c3ncccc23)cc1	-0.3	10.7	62.4*	-1.3
COc1cccc(-c2nnc(-c3cc4cccc(OC)c4oc3=O)o2)c1	2.2	-2.7	12.8	0.2
